Here are results for 47 sequences from the supplement of paper PMC11417369.

In all, about 25,000 sequences were measured (“ln(normalized median fluorescence intensity)”: median about 9.3, highest 2% from about 10 on). This excerpt belongs to a sample that is enriched for the highest values.

This test relates to PF3D7_0420300 AP2 domain 1 (GST-tagged). As to the kind of experiment: gcPBM binding intensity (ln(normalized median fluorescence intensity)); higher = stronger DNA binding. The essentials:
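The binding buffer was 1× PBS containing 1% milk, 0.2 mg/ml BSA, 0.5% salmon testes DNA and 0.03% Triton X-100. In it, GST-tagged P. falciparum DNA-binding domains expressed in E. coli were applied for 1 h to an Agilent 4 × 180k array of primer-extended double-stranded 36-bp intergenic genomic probes plus negative controls. Binding intensity, read with Alexa488 anti-GST antibody and a 488 nm scan, is the highest Masliner-normalised natural-log median intensity across replicate spots of either probe orientation.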
Regarding “AAAAAAAAAAATATCACACACACATAAATATAAACA [CACACA_site7138]”, the “gcPBM binding intensity (ln)” value worked out at 10.1. Consider “CATACACAGAAACACACACACATATATATATATATA [CACACA_site4519]”, for which the “gcPBM binding intensity (ln)” value came to 9.79. To TTTATTTTCCAAAGGGTGCACATAGTTGAAACGATA belongs 9.2; to “AAAAAAAATATGAAAACACACATATATAAATAAATA [CACACA_site113]”, 9.55; to “TACAATGAAAAAATAACATGCAATTATATTTCTCTT [TGCATGCA_site833]”, 9.17. As for “AAGGGAAAATAATAAAAGAAAAAGAAAAAAAAAAAA [CACACA_negctrl_site1518]”, the “gcPBM binding intensity (ln)” value came out at 9.21. To “CTATTTCAGAAACACACACACACAAACAAACATATA [CACACA_site978]” belongs 9.93; to “AAATATATACTACCGATGCACTAAATATAAACACAT [GTGCAC_site9777]”, 9.67; to “TACATAAATTAAAACACACACACACCCAAAAAAAAA [CACACA_site2261]”, 10.1. For the sequence “GTAACATACACATATACACACACACCGATATACATA [CACACA_site8278]”, the “gcPBM binding intensity (ln)” value is 10.2. To “TATATATACAGACACATACACACAAATAAAAAAACA [CACACA_site3413]” belongs 10.1; to “TTGTATATACTATACACACACATACATACATACATA [CACACA_site814]”, 9.85.

“GGCATACACGGACACACACACACACCGACATATATA [CACACA_site4493]”: the “gcPBM binding intensity (ln)” value stood at 10.3. As to “CACCCACCCACATACACACACATACACATATATATA [CACACA_site1722]”, the “gcPBM binding intensity (ln)” value stood at 10.2. The same measure for “AACAAACACAGACACACACACACACCCAAATGATTA [CACACA_site2431]”: 10.2. On to “TTACATTATATACATACACACCCACCCACAAAAAAA [CACACA_site8187]”, for which the “gcPBM binding intensity (ln)” value stood at 10.1. The same measure for “AACATACACATATACACACACACATATATACATATA [CACACA_site1093]”: 10.2. The same measure for “TTAACAAATAGACACACACACACACGCAAAAAAAAA [CACACA_site6387]”: 10.2; for “CATACATACAGACACACACACATATTTATATTTATA [CACACA_site6172]”: 9.94; for “ATATATATGTATAATCGTACAGTTAACGTATTCTTA [XGTACX_site5649]”: 9.26. To “TTATTTAAACAAATCACACACAAATATATATACATA [CACACA_site2019]” belongs 9.71; to “TTTTATGTAATTATTTGTACATATGCCTCTTAAACT [XGTACX_site748]”, 9.19; to “CATTTATTTTTGTTCTGTACATAAAGATGAACAAAA [XGTACX_site6797]”, 8.81. With “AAGTGTCAAAGTTACACACACAAACTTGTCATTTTT [CACACA_site837]”, the “gcPBM binding intensity (ln)” value is 9.75. With TTTTTTTTTCAAGAGGTGCGTGTATTTTAACAAAAA, the “gcPBM binding intensity (ln)” value was found to be 9.03. As to “ATTCTAAATATCAGTGCACACATTTCTACGCAAAGT [CACACA_site474]”, the “gcPBM binding intensity (ln)” value was 9.36.

Consider “ACGTTTACGTTATTATGTACGTAATATATCATACCT [XGTACX_site5006]”, for which the “gcPBM binding intensity (ln)” value was 9.09. In the case of “TGTTTCTTATTTTTTTCACACACTAAACATTTCAAA [CACACA_site2218]”, the “gcPBM binding intensity (ln)” value stood at 9.62. The same measure for “CGCAACACTATTTGGGTGCTCTTCAAAAAAAAAAAA [GTGCAC_site9598]”: 8.56; for “TACATATTTTTCTTTTCACACATGGAAAAAAAAGGT [CACACA_site5146]”: 9.11; for “TATCTCATAGTATACACACACACACCCACCCATATA [CACACA_site1739]”: 10.4. Turning to “TATATATATATATATACACACATATATATAAATATA [CACACA_site2035]”, the “gcPBM binding intensity (ln)” value came out at 9.2. In the case of “CTTATATATACATATACACACACACCCATATATATA [CACACA_site8705]”, the “gcPBM binding intensity (ln)” value amounted to 10.1. To “TTTATTTATTAATACACACACACACCCAGACAAAAT [CACACA_site4292]” belongs 10.2. To “CCAAAATACATTAAACGTACATGTCCTAATAAGATA [XGTACX_site21]” belongs 9.15. The same measure for “AAAAAAAAAAAAAACACACATACACGCCCACCCATA [CACACA_site3391]”: 10.2; for “ATAAAATTTTATATGGGTACATAATATAATATATAT [XGTACX_site8160]”: 9.21; for “AAAAAAAAAAAAAACACACACACACCCAAATATATA [CACACA_site1169]”: 10.1.

“TTTTTTTTTTTTTTTTGTACATAATAAATGTTCTTA [XGTACX_site6754]”: the “gcPBM binding intensity (ln)” value is 8.64. The same measure for “TCTCATAGGAAACACACACACACACCCACATATATA [CACACA_site1738]”: 10.2. “AAGGCAAACAAACACACACACATATATACATATATA [CACACA_site2122]”: the “gcPBM binding intensity (ln)” value was found to be 9.98. For the sequence “TATTTTCTCTTAAAAAGTACTCATATATACATTTAT [XGTACX_site7748]”, the “gcPBM binding intensity (ln)” value was found to be 9.07. The same measure for “AAAAAATATATATATATATATATGTAATATTTTTTT [XGTACX_negctrl_site439]”: 9.07. To “TTTTTATATTTTATTAGTACTTATTATATATATAAT [XGTACX_site4900]” belongs 9.26; to “ATATATATATATAACACACGCAAAAAAATTAAATAA [CACACA_site1400]”, 9.69. “AACACAAATAAGTATTTGGATTATATTACATTTATA [CACACA_negctrl_site465]”: the “gcPBM binding intensity (ln)” value was 9.18.

For “AATATATACATACATACATGCACATATATATATATA [TGCATGCA_site393]”, the “gcPBM binding intensity (ln)” value worked out at 9.36.
